Test results taken from the supplement of paper PMC10849652.
About 8,800 targets were measured; listed, in parts, are those with a hit and a random draw of the rest. About 0.5% of all pairs of compound and target were hits.

Legend:
Test in all cases: log2 fold change, soluble protein after heating vs DMSO (PISA); higher = thermal stabilisation; K562 lysate, 10 uM; active = over 0.2 and 3.5 SD of the protein, either way, in both replicates (recomputed)
erlotinib = compound: C#Cc1cccc(Nc2ncnc3cc(OCCOC)c(OCCOC)cc23)c1 [erlotinib]
In short: (§1)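 Thermal stability, expressed as log-two fold change relative to solvent controls, is given from duplicates. Crude K562 extract in PBS pH 7.4 with 1 mM MgCl2, at 1 mg/mL protein, was treated with 10 μM compound for 30 min and heated in aliquots for 3 min across 48°C-58°C. After pooling, adjustment to 0.5% NP-40 at 4°C and centrifugation at 21,000xg for 90 min, supernatant protein was measured by TMTpro 16plex LC-MS/MS with channel sums equalised.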

[1] = compound: C/C(=N\NC(=O)C1=CC(=CC=C1)S(=O)(=O)N2CCOCC2)/C3=C(C=CC(=C3)Cl)O
In short: as §1

[2] = compound: C1=CC(=CC=C1C2=NC3=C(N2)C=C(C=C3)C(=O)N)OC4=CC=C(C=C4)Cl
In short: as §1

[3] = compound: C1=CC2=C(C=CC(=C2)/C=C\3/C(=O)NC(=NCC4=CC=CS4)S3)N=C1
In short: as §1

[4] = compound: C1=CC2=NC=CN=C2C=C1/C=C/3\C(=O)NC(=O)S3
In short: as §1

[5] = compound: C1=CC=C(C=C1)C2=NC(=C(N2)C3=CC=NC=C3)C4=CC(=C(C=C4)Cl)O
In short: as §1

[6] = compound: C1=CC=C2C(=C1)C3=NNC4=CC=CC(=C43)C2=O
In short: as §1

[7] = compound: C1CCN(C1)C(=O)NC2=CC=CC(=C2)NC3=NC=C(C(=N3)NCCC4=CN=CN4)Br
In short: as §1

[8] = compound: C1CN(CCC1(CC2=CC=C(C=C2)Cl)N)C3=NC=NC4=C3C=CN4
In short: as §1

IRAK-1-4 Inhibitor I = compound: C1COCCN1CCN2C3=CC=CC=C3N=C2NC(=O)C4=CC(=CC=C4)[N+](=O)[O-] [IRAK-1-4 Inhibitor I]
In short: as §1

ibrutinib = compound: C=CC(=O)N1CCC[C@@H](n2nc(-c3ccc(Oc4ccccc4)cc3)c3c(N)ncnc32)C1 [ibrutinib]
In short: as §1

[9] = compound: CC(=O)c1cnc2ccc(-c3cc(Cl)c(O)c(Cl)c3)nc2c1N[C@H]1CC[C@H](CN(C)C)CC1
In short: as §1

ralimetinib = compound: CC(C)(C)Cn1c(N)nc2ccc(-c3[nH]c(C(C)(C)C)nc3-c3ccc(F)cc3)nc21 [ralimetinib]
In short: as §1

[10] = compound: CC(C)(O)CC(=O)NCCn1ccc2ncnc(Nc3ccc(Oc4cccc(C(F)(F)F)c4)c(Cl)c3)c21
In short: as §1

[11] = compound: CC(C)C1=C2N=C(C=C(N2N=C1)NCC3=CC=CC=C3)NCCCCCCN
In short: as §1

[12] = compound: CC1=C(C(CC(=O)N1)C2=CC=C(C=C2)C(F)(F)F)C(=O)NC3=C(C=C4C(=C3)C=NN4)F
In short: as §1

[13] = compound: CC1=C(C2=C(C=C1)C(=O)C3=CC=CC=C3N2CCCN)C
In short: as §1

[14] = compound: CC1=C(C=C(C=C1)NC(=O)C2=CC(=CC=C2)C(C)(C)C#N)NC3=CC4=C(C=C3)N=CN(C4=O)C
In short: as §1

[15] = compound: CC1=C(C=C(C=C1)NC(=O)C2=CC(=CC=C2)N(C)C)NC(=O)C3=CC=C(C=C3)O
In short: as §1

[16] = compound: CC1=CC=C(C=C1)SC2=C3C=C(SC3=CN=C2)C(=O)N
In short: as §1

Measured: log2 fold change

HK1 isoform 2 (UniProt P19367)
inactive: erlotinib -0.027 | [1] -0.006 | [2] 0.009 | [3] 0.006 | [4] 0.007 | [5] 0.007 | [6] -0.006 | [7] 0.001 | [8] 0.014 | IRAK-1-4 Inhibitor I -0.002 | ibrutinib -0.007 | [9] 0.005 | ralimetinib -0.008 | [10] 0.021 | [11] -0.029 | [12] -0.029 | [13] 0.025 | [14] 0.023 | [15] 0.016 | [16] 0.008

GMDS (UniProt O60547)
Chain of UniProt O60547 (O60547 whole entry, looked up): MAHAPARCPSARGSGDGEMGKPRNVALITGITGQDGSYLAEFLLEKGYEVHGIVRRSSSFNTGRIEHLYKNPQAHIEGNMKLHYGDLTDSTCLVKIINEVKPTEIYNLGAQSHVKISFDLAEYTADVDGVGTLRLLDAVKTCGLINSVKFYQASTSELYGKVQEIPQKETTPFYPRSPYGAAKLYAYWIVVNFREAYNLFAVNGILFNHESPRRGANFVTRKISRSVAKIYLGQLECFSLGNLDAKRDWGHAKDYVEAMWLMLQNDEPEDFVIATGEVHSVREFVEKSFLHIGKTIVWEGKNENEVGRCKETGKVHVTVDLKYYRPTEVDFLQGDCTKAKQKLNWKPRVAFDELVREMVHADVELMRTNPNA
inactive: erlotinib 0.017 | [1] 0.005 | [2] 0.029 | [3] -0.054 | [4] -0.012 | [5] -0.023 | [6] -0.043 | [7] 0.019 | [8] 0.036 | IRAK-1-4 Inhibitor I 0.01 | ibrutinib 0.042 | [9] -0.018 | ralimetinib 0.025 | [10] 0.01 | [11] -0.023 | [12] 0.031 | [13] 0.022 | [14] 0.027 | [15] 0.008 | [16] 0.015

GMPS (UniProt P49915)
Chain of UniProt P49915 (P49915 whole entry, looked up): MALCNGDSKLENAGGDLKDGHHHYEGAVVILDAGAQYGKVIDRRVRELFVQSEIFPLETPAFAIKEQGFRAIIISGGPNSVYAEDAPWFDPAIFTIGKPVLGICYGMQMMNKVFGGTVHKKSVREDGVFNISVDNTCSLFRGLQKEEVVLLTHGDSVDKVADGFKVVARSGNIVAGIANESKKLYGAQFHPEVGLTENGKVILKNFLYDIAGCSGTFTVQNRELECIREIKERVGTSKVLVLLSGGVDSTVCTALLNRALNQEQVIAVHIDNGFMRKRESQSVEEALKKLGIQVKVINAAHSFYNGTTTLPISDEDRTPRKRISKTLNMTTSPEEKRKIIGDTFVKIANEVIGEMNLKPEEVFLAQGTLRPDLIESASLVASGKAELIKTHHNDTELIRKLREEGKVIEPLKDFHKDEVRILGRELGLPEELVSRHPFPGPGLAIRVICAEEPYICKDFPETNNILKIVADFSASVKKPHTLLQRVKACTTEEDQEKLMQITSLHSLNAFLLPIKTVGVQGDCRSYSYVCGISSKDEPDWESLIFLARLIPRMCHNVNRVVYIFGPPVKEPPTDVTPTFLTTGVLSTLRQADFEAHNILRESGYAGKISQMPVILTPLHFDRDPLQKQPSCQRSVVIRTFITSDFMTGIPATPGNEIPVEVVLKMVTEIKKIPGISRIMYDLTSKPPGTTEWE
inactive: erlotinib 0.014 | [1] -0.025 | [2] 0.004 | [3] 0.029 | [4] -0.013 | [5] -0.007 | [6] -0.009 | [7] -0.003 | [8] 0.017 | IRAK-1-4 Inhibitor I -0.004 | ibrutinib -0.034 | [9] 0.003 | ralimetinib 0.009 | [10] 0.013 | [11] 0.006 | [12] -0.032 | [13] 0.025 | [14] -0.024 | [15] 0.015 | [16] 0.02

GLUD2 (UniProt P49448)
Chain of UniProt P49448 (P49448 whole entry, looked up): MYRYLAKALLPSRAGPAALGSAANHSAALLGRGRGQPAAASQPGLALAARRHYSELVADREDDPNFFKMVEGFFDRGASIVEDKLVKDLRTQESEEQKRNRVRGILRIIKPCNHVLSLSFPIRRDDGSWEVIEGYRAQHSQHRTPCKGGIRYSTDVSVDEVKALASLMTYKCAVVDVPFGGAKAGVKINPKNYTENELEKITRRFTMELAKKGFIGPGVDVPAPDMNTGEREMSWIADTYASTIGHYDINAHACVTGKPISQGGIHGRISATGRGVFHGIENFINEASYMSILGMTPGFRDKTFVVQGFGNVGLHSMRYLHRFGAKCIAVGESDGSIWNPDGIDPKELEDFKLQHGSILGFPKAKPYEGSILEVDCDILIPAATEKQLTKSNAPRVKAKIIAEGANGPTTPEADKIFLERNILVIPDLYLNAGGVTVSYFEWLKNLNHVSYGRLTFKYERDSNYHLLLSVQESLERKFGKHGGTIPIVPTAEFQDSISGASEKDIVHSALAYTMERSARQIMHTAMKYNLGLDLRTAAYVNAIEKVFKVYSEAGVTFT
inactive: erlotinib -0.017 | [1] -0.016 | [2] -0.053 | [3] 0.028 | [4] -0.057 | [5] -0.014 | [6] -0.09 | [7] -0.119 | [8] 0.029 | IRAK-1-4 Inhibitor I 0.113 | ibrutinib -0.063 | [9] 0.063 | ralimetinib 0.02 | [10] -0.043 | [11] -0.012 | [12] 0.018 | [13] -0.028 | [14] 0.061 | [15] 0.001 | [16] 0.033

IARS (UniProt P41252)
inactive: erlotinib 0.022 | [1] 0.061 | [2] -0.011 | [3] 0.013 | [4] 0.02 | [5] 0.006 | [6] -0.035 | [7] 0.006 | [8] 0.01 | IRAK-1-4 Inhibitor I -0.006 | ibrutinib -0.015 | [9] -0.001 | ralimetinib 0.037 | [10] 0.035 | [11] 0.029 | [12] -0.016 | [13] 0.012 | [14] -0.04 | [15] 0.05 | [16] 0.029

HELQ (UniProt Q8TDG4)
inactive: erlotinib -0.029 | [1] -0.023 | [2] 0.044 | [3] 0.07 | [4] 0.019 | [5] 0.004 | [6] 0.077 | [7] 0.056 | [8] 0.064 | IRAK-1-4 Inhibitor I -0.033 | ibrutinib 0.054 | [9] 0.072 | ralimetinib -0.007 | [10] -0.017 | [11] -0.012 | [12] 0.203 | [13] 0.003 | [14] -0.036 | [15] 0.046 | [16] -0.002

GRK6 isoform 2 (UniProt P43250)
Chain of UniProt P43250 (P43250 whole entry, looked up): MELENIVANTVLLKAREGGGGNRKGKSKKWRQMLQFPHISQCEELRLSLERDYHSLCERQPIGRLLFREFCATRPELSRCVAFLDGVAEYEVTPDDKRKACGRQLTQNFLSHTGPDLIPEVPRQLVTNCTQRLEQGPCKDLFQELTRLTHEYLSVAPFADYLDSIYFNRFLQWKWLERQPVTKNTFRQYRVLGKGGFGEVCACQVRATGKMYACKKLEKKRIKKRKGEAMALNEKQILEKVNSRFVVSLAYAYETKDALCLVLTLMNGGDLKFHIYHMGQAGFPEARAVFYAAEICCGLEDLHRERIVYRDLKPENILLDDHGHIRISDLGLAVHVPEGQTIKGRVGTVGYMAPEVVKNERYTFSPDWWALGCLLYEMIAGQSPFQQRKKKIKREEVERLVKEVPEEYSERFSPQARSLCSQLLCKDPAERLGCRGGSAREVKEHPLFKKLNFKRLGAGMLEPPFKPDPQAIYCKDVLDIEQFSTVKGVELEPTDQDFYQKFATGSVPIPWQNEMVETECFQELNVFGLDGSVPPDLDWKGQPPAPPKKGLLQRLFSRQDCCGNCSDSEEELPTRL
inactive: erlotinib -0.014 | [1] -0.126 | [2] 0.015 | [3] -0.009 | [4] -0.046 | [5] -0.063 | [6] 0.284 | [7] -0.161 | [8] 0.108 | IRAK-1-4 Inhibitor I 0.053 | ibrutinib 0.083 | [9] 0.04 | ralimetinib -0.073 | [10] -0.068 | [11] -0.036 | [12] 0.021 | [13] -0.092 | [14] 0.048 | [15] -0.049 | [16] -0.005

HSD17B12 (UniProt Q53GQ0)
inactive: erlotinib -0.018 | [1] -0.026 | [2] -0.03 | [3] -0.018 | [4] 0.036 | [5] 0.006 | [6] -0.006 | [7] -0.022 | [8] 0.047 | IRAK-1-4 Inhibitor I 0.03 | ibrutinib -0.016 | [9] 0.004 | ralimetinib -0.026 | [10] 0.048 | [11] 0.069 | [12] 0 | [13] 0.024 | [14] -0.036 | [15] 0.049 | [16] 0.003

INTS1 (UniProt Q8N201)
Chain of UniProt Q8N201 (Q8N201 whole entry, looked up): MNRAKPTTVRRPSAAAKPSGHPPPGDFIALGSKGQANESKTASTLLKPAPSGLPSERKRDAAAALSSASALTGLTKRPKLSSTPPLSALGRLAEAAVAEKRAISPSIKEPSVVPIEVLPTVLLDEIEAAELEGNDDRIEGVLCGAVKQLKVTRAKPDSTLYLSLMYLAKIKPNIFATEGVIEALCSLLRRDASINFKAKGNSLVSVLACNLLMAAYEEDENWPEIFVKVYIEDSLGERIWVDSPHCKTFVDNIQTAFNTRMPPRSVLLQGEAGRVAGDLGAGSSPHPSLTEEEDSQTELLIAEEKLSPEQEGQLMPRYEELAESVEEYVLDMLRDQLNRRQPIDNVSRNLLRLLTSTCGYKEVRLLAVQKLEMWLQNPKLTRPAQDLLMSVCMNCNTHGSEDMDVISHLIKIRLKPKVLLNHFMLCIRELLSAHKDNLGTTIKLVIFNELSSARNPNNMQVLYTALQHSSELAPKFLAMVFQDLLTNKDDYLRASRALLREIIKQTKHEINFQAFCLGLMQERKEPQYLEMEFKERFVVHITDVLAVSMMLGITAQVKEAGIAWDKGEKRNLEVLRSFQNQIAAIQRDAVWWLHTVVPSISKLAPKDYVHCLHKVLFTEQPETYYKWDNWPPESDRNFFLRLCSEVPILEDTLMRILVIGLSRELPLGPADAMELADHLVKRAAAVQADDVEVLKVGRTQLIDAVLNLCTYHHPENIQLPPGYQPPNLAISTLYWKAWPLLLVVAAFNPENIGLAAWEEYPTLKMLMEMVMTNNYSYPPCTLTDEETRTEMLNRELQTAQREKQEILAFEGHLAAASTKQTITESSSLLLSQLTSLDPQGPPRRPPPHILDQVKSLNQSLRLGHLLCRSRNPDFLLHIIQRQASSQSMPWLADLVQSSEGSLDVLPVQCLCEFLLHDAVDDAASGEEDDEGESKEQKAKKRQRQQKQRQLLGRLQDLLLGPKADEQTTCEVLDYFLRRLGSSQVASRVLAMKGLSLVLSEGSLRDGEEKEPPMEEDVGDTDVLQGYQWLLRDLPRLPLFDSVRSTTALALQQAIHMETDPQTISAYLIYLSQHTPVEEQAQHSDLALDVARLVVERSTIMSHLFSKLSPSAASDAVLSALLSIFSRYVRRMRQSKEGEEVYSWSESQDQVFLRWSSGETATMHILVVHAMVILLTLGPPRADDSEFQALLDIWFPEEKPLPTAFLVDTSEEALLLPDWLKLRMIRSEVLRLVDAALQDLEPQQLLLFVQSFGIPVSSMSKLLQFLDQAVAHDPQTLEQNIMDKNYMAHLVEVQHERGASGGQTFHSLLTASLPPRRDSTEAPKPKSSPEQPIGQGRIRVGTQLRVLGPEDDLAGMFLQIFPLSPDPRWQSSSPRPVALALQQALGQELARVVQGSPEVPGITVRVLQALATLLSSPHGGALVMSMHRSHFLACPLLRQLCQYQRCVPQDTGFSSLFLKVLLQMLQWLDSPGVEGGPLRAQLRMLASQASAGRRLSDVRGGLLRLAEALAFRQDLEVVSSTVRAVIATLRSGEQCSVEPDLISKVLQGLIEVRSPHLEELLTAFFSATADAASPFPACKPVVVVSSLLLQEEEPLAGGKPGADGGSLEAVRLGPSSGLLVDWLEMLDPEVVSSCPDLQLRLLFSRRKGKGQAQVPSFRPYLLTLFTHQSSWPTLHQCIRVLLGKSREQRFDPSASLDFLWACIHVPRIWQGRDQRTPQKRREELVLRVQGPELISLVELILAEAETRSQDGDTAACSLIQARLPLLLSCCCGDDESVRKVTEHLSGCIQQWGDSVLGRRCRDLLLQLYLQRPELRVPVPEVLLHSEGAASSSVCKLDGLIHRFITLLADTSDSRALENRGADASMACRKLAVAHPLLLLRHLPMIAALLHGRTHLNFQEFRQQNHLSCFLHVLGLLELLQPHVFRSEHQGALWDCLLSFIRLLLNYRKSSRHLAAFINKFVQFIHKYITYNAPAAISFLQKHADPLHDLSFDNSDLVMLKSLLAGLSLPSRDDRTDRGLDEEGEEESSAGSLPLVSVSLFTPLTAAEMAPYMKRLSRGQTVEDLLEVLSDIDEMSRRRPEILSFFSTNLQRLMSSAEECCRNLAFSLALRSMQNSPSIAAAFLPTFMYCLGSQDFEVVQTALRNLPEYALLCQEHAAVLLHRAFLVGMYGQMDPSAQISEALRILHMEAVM
inactive: erlotinib 0.016 | [1] 0.063 | [2] 0.013 | [3] -0.071 | [4] -0.017 | [5] 0.027 | [6] -0.097 | [7] -0.01 | [8] 0.025 | IRAK-1-4 Inhibitor I 0.016 | ibrutinib -0.103 | [9] 0.177 | ralimetinib 0.053 | [10] -0.007 | [11] -0.052 | [12] -0.052 | [13] 0.038 | [14] -0.032 | [15] 0.035 | [16] 0.026

HAUS4 (UniProt Q9H6D7)
Chain of UniProt Q9H6D7 (Q9H6D7 whole entry, looked up): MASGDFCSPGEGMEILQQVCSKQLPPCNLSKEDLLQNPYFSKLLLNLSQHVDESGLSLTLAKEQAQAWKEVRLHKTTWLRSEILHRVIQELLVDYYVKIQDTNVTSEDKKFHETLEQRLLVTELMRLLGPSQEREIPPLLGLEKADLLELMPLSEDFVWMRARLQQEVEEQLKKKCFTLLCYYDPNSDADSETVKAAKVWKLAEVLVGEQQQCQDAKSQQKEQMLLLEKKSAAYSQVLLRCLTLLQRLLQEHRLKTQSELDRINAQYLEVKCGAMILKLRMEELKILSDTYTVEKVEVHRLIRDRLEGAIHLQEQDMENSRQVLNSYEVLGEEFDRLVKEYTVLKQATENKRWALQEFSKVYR
inactive: erlotinib 0.012 | [1] -0.029 | [2] -0.036 | [3] 0.064 | [4] -0.003 | [5] 0.015 | [6] -0.015 | [7] -0.025 | [8] -0.007 | IRAK-1-4 Inhibitor I -0.016 | ibrutinib 0.04 | [9] -0.033 | ralimetinib 0.003 | [10] 0.01 | [11] -0.004 | [12] 0.006 | [13] -0.016 | [14] -0.008 | [15] 0.057 | [16] -0.01

GPA33 (UniProt Q99795)
Chain of UniProt Q99795 (Q99795 whole entry, looked up): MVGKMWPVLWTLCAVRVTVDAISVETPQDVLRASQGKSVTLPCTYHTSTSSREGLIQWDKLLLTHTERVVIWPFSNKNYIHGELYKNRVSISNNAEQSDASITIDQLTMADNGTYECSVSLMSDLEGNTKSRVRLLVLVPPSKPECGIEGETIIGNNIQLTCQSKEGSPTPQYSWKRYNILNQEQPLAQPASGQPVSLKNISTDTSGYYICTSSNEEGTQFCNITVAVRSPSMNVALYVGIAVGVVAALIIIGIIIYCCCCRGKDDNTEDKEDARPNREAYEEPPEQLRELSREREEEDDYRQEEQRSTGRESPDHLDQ
inactive: erlotinib -0.014 | [1] 0.082 | [2] -0.002 | [3] -0.091 | [4] -0.032 | [5] -0.05 | [6] -0.151 | [7] 0.001 | [8] 0.046 | IRAK-1-4 Inhibitor I 0.024 | ibrutinib 0.037 | [9] -0.029 | ralimetinib 0.188 | [10] -0.123 | [11] -0.067 | [12] -0.091 | [13] 0 | [15] -0.024 | [16] 0.026

IMPDH2 (UniProt P12268)
inactive: erlotinib 0.001 | [1] -0.009 | [2] -0.018 | [3] -0.018 | [4] -0.013 | [5] -0.028 | [6] -0.003 | [7] 0.019 | [8] -0.003 | IRAK-1-4 Inhibitor I 0.011 | ibrutinib 0.049 | [9] -0.003 | ralimetinib 0.034 | [10] 0.028 | [11] 0.025 | [12] -0.034 | [13] 0.019 | [14] 0.017 | [15] -0.006 | [16] 0.016
